HT1080 IDH1KD tx: qHTS for induction of synthetic lethality in tumor cells producing 2HG: qHTS for the HT-1080-IDH1KD cell line; AID 686971, 2013; hit rate 2% among 360,000; HT-1080 IDH1 knockdown viability, ATP luminescence, 48 h; Potency, µM (titrated, usually from 46.1 µM), without a hit: at the highest dose activity, negative = toxicity, most hits filed as cytotoxic;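 note: potency is the fitted concentration of half-maximal effect; 0% = DMSO wells and -100% = cell-free medium wells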
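Cytotoxicity counter-line: IDH1KD HT-1080, 48 h, CellTiter-Glo. Curves classed by r2, magnitude and activity.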
DT40 TDP1 no CPT: qHTS for Inhibitors of human tyrosyl-DNA phosphodiesterase 1 (TDP1): qHTS in cells in absence of CPT. DT40 Tdp1-/- hTDP1 cells, no CPT, ATP luminescence, 48 h. AID 686978, 2013. hit rate 15% among 420,000. Potency, µM (top dose mostly 46.2 µM), for inactives: at the highest dose activity change, negative = growth inhibition, usual class: inhibitors; note: potency is the fitted concentration of half-maximal effect; nearly all actives have a fitted effect of over 55% in size
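A cellular qHTS used chicken DT40 cells lacking endogenous Tdp1 but carrying stably transfected human TDP1. Compounds were applied without camptothecin, and cell growth kinetics were judged by ATP-dependent luminescence after ≥48 hr.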
TDP1 cell CPT: qHTS for Inhibitors of human tyrosyl-DNA phosphodiesterase 1 (TDP1): qHTS in cells in presence of CPT; chicken DT40 Tdp1-/-;hTDP1 cells + 20 nM CPT, ATP luminescence, 48 h; Potency, µM (doses to about 46.2 µM), for the others: top-dose activity change, negative = growth inhibition, actives largely listed as inhibitors; hit rate 12% among 420,000; AID 686979, 2013; note: potency is the fitted concentration of half-maximal effect; nearly all actives have a fitted effect of over 55% in size
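Chicken DT40 Tdp1-/- cells complemented with human TDP1, 400 cells/well, exposed to compounds plus 20 nM camptothecin for at least 48 h at 37 C; viability read as ATP content by CellTiter-Glo luminescence.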
IL1B secr inh: qHTS for Inhibitors of Inflammasome Signaling: IL-1-beta AlphaLISA Primary Screen. THP-1 LPS/ATP IL-1B secretion, AlphaLISA, 16 h; active compounds read low. activity change, % at 57.5 µM. hit rate 4.7% among 360,000; in the data active = activity change below about -50%; inconclusive = mostly about -30% to -49%
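THP-1 cells pretreated 1 hr with compounds (up to 57.5 uM final), then stimulated with LPS (250 ng/mL final) plus ATP (1.25 mM final); secreted IL-1B measured by AlphaLISA after 16 hr, decreased signal indicating inhibition.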
HT1080-NT tox: qHTS for induction of synthetic lethality in tumor cells producing 2HG: qHTS for the HT-1080-NT fibrosarcoma cell line; HT-1080-NT fibrosarcoma viability, CellTiter-Glo ATP luminescence, 48 h; Potency, µM (highest dose often 46.1 µM), inactives show top-dose activity, negative = less viability, hits mostly cytotoxic; hit rate 1.6% among 360,000; AID 686970, 2013;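 note: NT is the 2HG producing partner of a matched IDH1 knockdown line; potency is the fitted concentration of half-maximal effect; 0% = DMSO-treated cells and -100% = media-only wells without cells; nearly all actives have a fitted effect of over 55% in size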
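Luminescent CellTiter-Glo readout after 48 hours of compound exposure at 37 degrees C defined viability of HT-1080-NT cells. Activity was normalized to DMSO wells and cell-free media wells; concentration-response curves were fitted and assigned curve classes.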
Numbers without * were called inactive; u = inconclusive; x = no result given; [ ] = remark or other dose. Only some compounds are listed: those with a hit (about 19% of all), similar ones and a draw of the others. Unless noted, calls come from the whole dose curve; as a rule, active = well fitted curve in the direction sought with a large enough effect; inconclusive = small, poorly fitted or top-dose-only effect, or another doubt; inactive = no such curve, though single readings can be large; an effect the other way counts as inactive or inconclusive. Unless noted, % is set by controls: 0 for no effect and ±100 for the full control effect.

SMILES	HT1080 IDH1KD tx	DT40 TDP1 no CPT	TDP1 cell CPT	IL1B secr inh	HT1080-NT tox
CNc1ccc(C=O)cc1Br	x	-23.0%	-5.8%	x	x
O=C(CSc1nnc(-c2cccs2)o1)Oc1ccc(Cl)cc1	x	-4.2%	-2.4%	x	x
COc1ccc(-n2cc(-c3ccccc3)c3c(NN4CCOCC4)ncnc32)cc1	-22.8%	16.4µM*	u	-85.4*	-25.0%
O=C(CCS(=O)(=O)c1cc(Br)cc2c1N(C(=O)C1CC1)CC2)N1CCN(c2cccc(Cl)c2)CC1	x	-3.4%	1.8%	x	x
C=CCNc1nc(C(=O)OCC)nc2ccccc12	0.9%	-20.0%	-4.7%	-9.9	0.8%
CCOC(=O)C1CCCN(S(=O)(=O)c2ccc3[nH]c(=O)ccc3c2)C1 (configuration not stated)	x	-51.6%	-26.4%	x	x
Cc1ccc(N2C(=O)CC(Sc3nc(C)cc(C)n3)C2=O)cc1 (configuration not stated)	u	8.2µM*	7.31µM*	43.0	u
Cc1cc(C(=O)CN2c3cccc4cccc(c34)S2(=O)=O)c(C)n1C	14.6µM*	3.26µM*	4.61µM*	62.0	-29.7%[9.24 µM]
Cc1cccc2c(N3CCCC3)nc(CNS(=O)(=O)c3ccc4ccccc4c3)nc12	x	u	1.6%[9.04 µM]	x	x
O=c1c(-c2ccc(F)cc2)nc2cnc(Nc3ccccc3)nc2n1C[C@H]1CCCO1	x	-3.1%	25.2%	x	x
Cc1ccc(/C=C/c2ccc3cccc(O)c3n2)s1	-21.8%	16.4µM*	u	-16.0	-21.2%
OCCCn1c(C2CCCN2c2nc(-c3ccc(F)cc3)cs2)nc2cc(Cl)c(Cl)cc21 (configuration not stated)	-19.5%	16.4µM*	u	-9.3	-21.1%
COc1ccc(CCNc2oc(-c3ccccc3OC)nc2C#N)cc1OC	-0.7%	18.4µM*	u	-11.4	1.8%
CCCCN1C(=O)CC(SC2CC(=O)N(CCCC)C2=O)C1=O (configuration not stated)	-3.1%	5.8µM*	16.4µM*	-9.6	-2.6%
Cc1cc(NCC2CCCCC2)nc2ccccc12	7.31µM*	23.1µM*	u	-100.1*	u
CN(C)N1C(N)=C(C#N)C(c2cccs2)C2=C1CC(C)(C)CC2=O (configuration not stated)	-15.1%	-10.3%	-1.9%	0.3	4.9%
COC(=O)/C=C1/SC(=Nc2ccc(C)cc2C)NC1=O	9.2%	u	-1.4%	-28.9	8.9%
CCc1oc(C(=O)OC)cc1CSC(=N)N	-5.5%	u	u	-86.6*	-1.1%
CCC(C)(CN(C)C)OC(=O)c1ccccc1 (configuration not stated)	1.4%	-16.8%	-13.5%	12.4	13.4%
COCCCNC(=O)CCn1c(=O)c2ccccc2n(CC(=O)Nc2cc(Cl)ccc2C)c1=O	8.7%	-18.7%	-0.1%	12.2	2.9%
COc1cccc(C(C(=O)NC(C)(C)C)N(Cc2ccco2)C(=O)CCC(=O)Nc2cc(C)on2)c1OC (configuration not stated)	-1.2%	29.1µM*	2.7%	-12.2	7.6%
COC(=O)C1=C(C)N(c2ccc(Cl)cc2)/C(=C/c2cccs2)C1=O	2.7%	13µM*	u	0.0	4.3%
CC(C)c1ccc(S(=O)(=O)c2cn(CC(=O)Nc3ccc(F)cc3)c3ccccc3c2=O)cc1	x	3.0%	-3.2%	x	x
O=C(CSc1nnc(-c2ccccc2)c(-c2ccccc2)n1)Nc1ncc(Cl)cc1Cl	29.3%	-15.4%	-1.9%	-15.4	5.0%

Bioassay records from PubChem.
